# Records with an inconclusive call do not appear. A call without a number means that no potency is given here. Calls of active or inactive are those of the source. Calls come from the whole dose curve; as a rule, active = well fitted cell-killing curve with a large enough effect; inconclusive = small, poorly fitted or top-dose-only effect, or effect the other way; inactive = no such curve, though single readings can be large or run the other way.
# Key:
# [1] = Quantitative High-Throughput drug screen in 47 multiple myeloma cell lines against the NCATS MIPE library collection: EJM_DSMZ cell viability assay (AID 1918926; note: nearly all actives have a fitted effect of over 30% in size)
# Method in brief: (§1)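 Luminescent ATP measurement with CellTiter-Glo gives viability, scaled between DMSO-only wells (100%) and media-only wells (0%). Cells, 500 per well, faced library compounds for 48 hours at 37C.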
# [2] = Quantitative High-Throughput drug screen in 47 multiple myeloma cell lines against the NCATS MIPE library collection: AMO1_DSMZ cell viability assay (AID 1918927; note: nearly all actives have a fitted effect of over 30% in size)
# Method in brief: as §1
# [3] = Quantitative High-Throughput drug screen in 47 multiple myeloma cell lines against the NCATS MIPE library collection: ARD_JJKsccE7 cell viability assay (AID 1918929)
# Method in brief: as §1
# [4] = Quantitative High-Throughput drug screen in 47 multiple myeloma cell lines against the NCATS MIPE library collection: KMM1_JCRB cell viability assay (AID 1918960); note: nearly all actives have a fitted effect of over 30% in size
# Method in brief: (§2)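 CellTiter-Glo luminescence after 48 h exposure gives viability, scaled between DMSO-only (100%) and media-only (0%) controls. Library compounds are pinned onto 500 myeloma cells per well, incubated at 37C with 5% CO2.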
# [5] = Quantitative High-Throughput drug screen in 47 multiple myeloma cell lines against the NCATS MIPE library collection: Delta47_JCRB cell viability assay (AID 1918925; note: nearly all actives have a fitted effect of over 45% in size)
# Method in brief: as §1
# [6] = Quantitative High-Throughput drug screen in 47 multiple myeloma cell lines against the NCATS MIPE library collection: Karpas620_DSMZ cell viability assay (AID 1918959); note: nearly all actives have a fitted effect of over 30% in size
# Method in brief: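 Steps: seed 500 cells per well; pin-transfer MIPE 4.0 library; incubate 48 h at 37C, 5% CO2, humidified; add CellTiter-Glo, 5 min room temperature; read luminescence.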
# [7] = Quantitative High-Throughput drug screen in 47 multiple myeloma cell lines against the NCATS MIPE library collection: ARP1_JJKsccF8 cell viability assay (AID 1918928; note: nearly all actives have a fitted effect of over 40% in size)
# Method in brief: as §2
# Potency is the fitted concentration of half-maximal effect.
Structure (SMILES),Potency [1],Potency [2],Potency [3],Potency [4],Potency [5],Potency [6],Potency [7]
COc1ccc2[nH]cc(CCNC(C)=O)c2c1,inactive,0.235 µM (active),inactive,inactive,–,–,–
O=c1c(-c2ccc(O)cc2)coc2cc(O)cc(O)c12,inactive,–,14.8 µM (active),–,inactive,inactive,–
CC1(CN2CCC(n3c(=O)[nH]c4ccccc43)CC2)OCc2ccccc2-n2cccc21 (stereo not drawn),–,–,inactive,inactive,–,inactive,inactive
COc1cc2nc(N(C)CCCNC(=O)C3CCCO3)nc(N)c2cc1OC (stereo not drawn),inactive,–,–,inactive,–,inactive,–
Cc1cn([C@H]2C=C[C@@H](CO)O2)c(=O)[nH]c1=O,inactive,inactive,inactive,inactive,–,inactive,inactive
NS(=O)(=O)c1cc2c(cc1Cl)NCNS2(=O)=O,–,–,inactive,inactive,inactive,–,inactive
O=c1c(O)c(-c2ccc(O)c(O)c2)oc2cc(O)cc(O)c12,20.9 µM (active),–,–,–,11.8 µM (active),–,–
O=C1N(c2ccccc2)c2ccccc2C1(Cc1ccncc1)Cc1ccncc1,–,inactive,–,inactive,inactive,inactive,inactive
CC(C)NCC(O)c1ccc(O)c(O)c1 (stereo not drawn),14.8 µM (active),–,5.9 µM (active),2.64 µM (active),–,–,–
CC(COc1ccccc1)N(CCCl)Cc1ccccc1 (stereo not drawn),–,inactive,16.6 µM (active),inactive,inactive,–,inactive
CC(C)Cc1ccc(C(C)C(=O)O)cc1 (stereo not drawn),–,–,inactive,inactive,inactive,–,inactive
CCOC(=O)c1ncn2c1CN(C)C(=O)c1cc(F)ccc1-2,–,–,inactive,inactive,inactive,–,16.6 µM (active)
CN1CCC(=C2c3ccccc3C=Cc3ccccc32)CC1,–,–,inactive,–,9.35 µM (active),–,–
COC(=O)Nc1nc2ccc(C(=O)c3cccs3)cc2[nH]1,–,–,0.001 µM (active),0.001 µM (active),–,0.0017 µM (active),0.0042 µM (active)
CCC1(C)CC(=O)NC1=O (stereo not drawn),inactive,–,0.0037 µM (active),inactive,inactive,–,inactive
Cc1ccccc1N1C(=O)c2cc(S(N)(=O)=O)c(Cl)cc2NC1C (stereo not drawn),inactive,inactive,inactive,inactive,inactive,–,inactive
Clc1ccccc1C(c1ccccc1)(c1ccccc1)n1ccnc1,inactive,–,–,–,–,–,–
CC[N+](CC)(CC)CCOc1cccc(OCC[N+](CC)(CC)CC)c1OCC[N+](CC)(CC)CC,inactive,–,inactive,inactive,inactive,–,–
Cn1c(=O)c2c(ncn2C)n(C)c1=O,inactive,inactive,inactive,inactive,–,inactive,inactive
COc1cc2nc(N3CCN(C(=O)C4COc5ccccc5O4)CC3)nc(N)c2cc1OC (stereo not drawn),inactive,–,–,5.9 µM (active),–,–,–
CN(C)CCC=C1c2ccccc2C=Cc2ccccc21,inactive,–,inactive,inactive,–,inactive,–
Fc1ccc([C@@H]2CCNC[C@H]2COc2ccc3c(c2)OCO3)cc1,inactive,–,inactive,–,–,inactive,–
N[C@@H](Cc1c[nH]c2ccc(O)cc12)C(=O)O,inactive,–,–,18.7 µM (active),inactive,inactive,–
CN1CCN2c3ccccc3Cc3ccccc3C2C1 (stereo not drawn),–,–,–,–,–,inactive,–
NC(CO)C(=O)NNCc1ccc(O)c(O)c1O (stereo not drawn),–,–,inactive,–,inactive,–,23.5 µM (active)

# Source: PubChem BioAssay (NCATS)
